Experimental data from PubChem BioAssay (NCATS).
Inconclusive results are not listed. Entries that show only a call come without a potency. Activity calls are given as the source filed them. Calls come from the whole dose curve; as a rule, active = well fitted inhibition curve with a large enough effect; inconclusive = small, poorly fitted or top-dose-only effect; inactive = flat fitted curve, though single readings scatter.

Assays:
Assay in all cases: qHTS profiling for inhibitors of Plasmodium falciparum proliferation (AID 504749); note: nearly all actives have a fitted effect of over 60% in size
Conditions in all cases: P. falciparum in erythrocytes, SYBR Green DNA, 72 h; series mostly up to 28.7 µM
CP237 = system: CP237
Summary of the method: (§1)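 Three-day growth assay of blood-stage parasites in erythrocytes (0.3% parasitemia, 2.5% hematocrit) at 37 C, 5% CO2, quantified by SYBR Green DNA staining after overnight detergent lysis.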

CP238 = system: CP238
Summary of the method: as §1

CP247 = system: CP247
Summary of the method: as §1

CP250 = system: CP250
Summary of the method: as §1

CP252 = system: CP252
Summary of the method: as §1

CP256 = system: CP256
Summary of the method: as §1

CP260 = system: CP260
Summary of the method: as §1

CP262 = system: CP262
Summary of the method: as §1

CP265 = system: CP265
Summary of the method: as §1

CP266 = system: CP266
Summary of the method: as §1
Potency is the fitted concentration of half-maximal effect.

Compound | Potency (CP237) | Potency (CP238) | Potency (CP247) | Potency (CP250) | Potency (CP252) | Potency (CP256) | Potency (CP260) | Potency (CP262) | Potency (CP265) | Potency (CP266)
CC(=O)Oc1cc(C(C)C)c(OCCN(C)C)cc1C | inactive | inactive | inactive | inactive | inactive | inactive | inactive | inactive | inactive | inactive
O=C(O)CP(=O)(O)O | inactive | inactive | inactive | inactive | inactive | inactive | inactive | inactive | inactive | inactive
CCO/C([O-])=N/c1c[n+](N2CCOCC2)no1 | inactive | inactive | inactive | inactive | inactive | inactive | inactive | inactive | inactive | inactive
Cc1scc2c1N(C(=O)CN1CCN(C)CC1)c1ccccc1NC2=O | inactive | inactive | inactive | inactive | inactive | inactive | inactive |  | inactive | inactive
CCCCNc1c(C(=O)OCC)c(C)nc2c1cnn2CC | inactive | inactive | inactive | inactive | inactive | inactive |  | inactive | inactive | inactive
O=C(O)CN(CCN(CC(=O)O)CC(=O)O)CCN(CC(=O)O)CC(=O)O | inactive | inactive | inactive | inactive | inactive | 11.2 µM (active) | inactive |  |  | inactive
CC(C)(Oc1ccc(CCNC(=O)c2ccc(Cl)cc2)cc1)C(=O)O | inactive | inactive | inactive | inactive | inactive | inactive | inactive | inactive | inactive | inactive
CC(C)NNC(=O)c1ccncc1 | inactive | inactive | inactive | inactive |  |  | inactive | inactive | inactive | inactive
CCN(CC)CCCN(c1ccccc1)C1Cc2ccccc2C1 | 2.82 µM (active) | 11.2 µM (active) | 8.91 µM (active) | 7.94 µM (active) | 10 µM (active) | 4.47 µM (active) | 2.82 µM (active) |  | 3.98 µM (active) | 8.49 µM (active)
CCn1ccnc1CC1COc2ccccc2O1 (stereo unspecified) | inactive | inactive | inactive | inactive | inactive | inactive |  | inactive | inactive | inactive
NCCCNCCSP(=O)(O)O | inactive | inactive | inactive | inactive | inactive | inactive | inactive | inactive | inactive | inactive
CCOC(=O)c1cnc2c(cnn2CC)c1NN=C(C)C | inactive | inactive | inactive | inactive | inactive | inactive |  | inactive | inactive | inactive
CC(N=C(NC#N)Nc1ccncc1)C(C)(C)C (stereo unspecified) | inactive | inactive | inactive | inactive | inactive | inactive | inactive |  | inactive | inactive
FC(F)(F)c1ccccc1-n1ccnc1 | inactive | inactive | inactive | inactive | inactive | inactive | inactive | inactive | inactive | inactive
Cc1ccc(S(=O)(=O)NC(=O)NN2CCCCCC2)cc1 | inactive | inactive | inactive | inactive | inactive | inactive | inactive |  | inactive | inactive
NS(=O)(=O)c1cc2c(cc1Cl)NC(C1CC3C=CC1C3)NS2(=O)=O (stereo unspecified) | inactive | inactive | inactive | inactive | inactive | inactive | inactive | inactive | inactive | inactive
Nc1nc(N)c2nc(-c3ccccc3)c(N)nc2n1 | inactive | inactive | inactive | inactive | inactive | inactive | inactive | inactive | inactive | inactive
C[C@]12CCC(=O)C=C1CC[C@@H]1[C@@H]2CC[C@@]2(C)[C@H]1CC[C@]2(O)C(=O)CO | inactive | inactive | inactive |  | inactive | inactive | inactive | inactive | inactive | inactive
C#CCN(C)CCCOc1ccc(Cl)cc1Cl | inactive | inactive | inactive |  | inactive | inactive | inactive | inactive | inactive | inactive
CC[N+](C)(C)c1cccc(O)c1 | inactive | inactive | inactive | inactive | inactive | inactive | inactive | inactive | inactive | inactive
O=C(CCNNC(=O)c1ccncc1)NCc1ccccc1 | inactive | inactive | inactive | inactive | inactive | inactive | inactive | inactive | inactive | inactive
CCn1cc(C(=O)O)c(=O)c2cc3c(cc21)OCO3 | inactive | inactive | inactive | inactive | inactive | inactive |  | inactive | inactive | inactive
